The values below come from PubChem BioAssay (NCATS).

Each structure is given as a SMILES string. Results filed as inconclusive are left out. A number with no mark means an inactive call. Activity calls are given as the source filed them. Unless noted, calls follow the shape of the full dose curve.

Assay [1] has as its target Glucocorticoid receptor (Homo sapiens) (UniProt P04150). In words: qHTS assay for small molecule antagonists of glucocorticoid receptor signaling (AID 588533; active = well fitted inhibition curve with a large enough effect in the signal ratio, with a control signal flat, not every such curve was filed as active; the % refers to the signal ratio;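 also: cells stimulated with 2 nM dexamethasone as agonist; % is scaled to controls: 0 for no effect and ±100 for the full control effect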). The procedure, abridged:
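Antagonist-mode qHTS: compound titrations added to GRE-bla HeLa cells, then dexamethasone 2 nM final; 18 h, 37 C. CCF4 FRET fluorescence normalized to dexamethasone and DMSO; IC50 from Hill fit.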
Background: In qHTS, concentration-response curves come from the screen itself.

In assay [2] the target is Peroxisome proliferator-activated receptor gamma (Homo sapiens) (UniProt P37231). Description: qHTS assay for small molecule antagonists of peroxisome proliferator-activated receptor gamma signaling (AID 588537; active = well fitted inhibition curve with a large enough effect in the signal ratio, with a control signal flat, not every such curve was filed as active; the % refers to the signal ratio;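 also: reporter cells co-stimulated with 50 nM rosiglitazone agonist during compound treatment; % of control where 0% means no effect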). The procedure, abridged:
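Antagonist mode, beta-lactamase reporter in HEK293; charcoal/dextran FBS 1%; 3000 cells/well, 37 C 6-6.5 h; cpd titration + rosiglitazone 50 nM final, 16 h 37 C; CCF4, 2 h RT; 460/530 nm; Hill fit → IC50, efficacy.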

The target in assay [3] is Vitamin D3 receptor (Homo sapiens) (UniProt P11473). In words: qHTS assay for small molecule agonists of vitamin D receptor signaling (AID 588543).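 Also: 0% = DMSO basal and 100% = reference agonist control.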 In short, it runs like this: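 Agonist-mode beta-lactamase reporter: HEK293T VDR-UAS-bla cells in charcoal-stripped 2% FBS, compound series 16 h 37 C, CCF4 2 h RT. EC50 from Hill fit, scaled against DMSO and 50 nM calcitriol control.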

A short description of assay [4]: qHTS assay for small molecule agonists of the antioxidant response element (ARE) signaling pathway (AID 651741; active = well fitted activation curve with a large enough effect in the signal ratio; the % refers to the signal ratio; also: potency is read from the fitted curve at half-maximal effect; as to activation: % of control where 0% means no effect). In short, it runs like this: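 Quantitative HTS in HepG2 cells stably expressing an ARE-beta-lactamase reporter; 16 h compound exposure at 37 C, followed by 2 h room-temperature incubation with LiveBLAzer B/G FRET substrate and fluorescence measurement.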

The target in assay [5] is Androgen receptor (Homo sapiens) (UniProt P10275). In words: qHTS assay for small molecule agonists of androgen receptor signaling (AID 588515; active = well fitted curve in the direction sought with a large enough effect in the signal ratio, with a control signal flat; the % refers to the signal ratio; also: % is scaled to controls: 0 for no effect and ±100 for the full control effect). Conditions: AR-UAS-bla HEK293, beta-lactamase ratio, agonist 16 h; activation: active compounds read high. In short, it runs like this: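 EC50 and efficacy came from Hill fits of titrations (up to 92 uM) normalized to 30 nM R1881 as 100% and DMSO as 0%. Compound exposure was 16 h at 37 C on AR-UAS-bla HEK293 cells, with a 405/460/530 nm CCF4 fluorescence read.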

Assay [6] has the same target. Description: qHTS assay for small molecule antagonists of androgen receptor signaling (AID 588516; active = well fitted curve in the direction sought with a large enough effect in the signal ratio, with a control signal flat, not every such curve was filed as active; the % refers to the signal ratio; also: % is scaled to controls: 0 for no effect and ±100 for the full control effect). The procedure, abridged: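 Antagonist mode: inhibition of R1881-stimulated (10 nM final) bla reporter in GeneBLAzer AR HEK 293 cells, 16 h at 37C, compounds titrated. IC50 and efficacy from Hill-equation fits of 405/460–530 nm FRET ratios.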
Assay [7] concerns the target Bile acid receptor (Homo sapiens) (UniProt Q96RI1). In words: qHTS assay for small molecule antagonists of farnesoid X receptor signaling (AID 588526). Also: % is scaled to controls: 0 for no effect and ±100 for the full control effect. In short, it runs like this: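 Beta-lactamase reporter antagonist mode: HEK293T FXR-UAS-bla cells, titrated compound, CDCA stimulation, 16 h 37 C, CCF4 dye 2 h RT. Data normalized to CDCA 50 uM and DMSO; Hill-fit IC50.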

In assay [8] the target is Vitamin D3 receptor (Homo sapiens) (UniProt P11473). Description: qHTS assay for small molecule antagonists of vitamin D receptor signaling (AID 588541). In short, it runs like this: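 Antagonist-mode beta-lactamase reporter assay: HEK293T VDR-UAS-bla cells were exposed to titrated compound alongside 1-alpha,25-dihydroxyvitamin D3 at 3 nM final for 16 h. Values were normalized to the 50 nM agonist control and DMSO basal, with IC50 and efficacy from Hill equation fits.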

Assay [9] deals with Retinoic acid receptor RXR-alpha (Homo sapiens) (UniProt P19793). In words: qHTS assay for small molecule agonists of retinoid X receptor alpha signaling (AID 588544).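 Also: 0% = DMSO basal wells and 100% = reference agonist.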
Assay [10] in a line: qHTS assay for small molecule activators of the nuclear factor-kappa B (NF-kB) signaling pathway (AID 651749; active = well fitted activation curve with a large enough effect in the signal ratio; the % refers to the signal ratio; also: series mostly up to about 77 µM; % of control where 0% means no effect). The conditions noted are these: NF-kB-bla ME-180 cells, beta-lactamase FRET ratio, 16 h; activation: active compounds read high. In short, it runs like this: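 Readout: beta-lactamase reporter driven by an NF-kB response element, detected fluorescently as loss of FRET. Cells were the ME-180 line, treated 16 hr at 37C with pin-transferred compound.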

Vitamin D3 receptor (Homo sapiens), sequence (P11473 whole entry, looked up): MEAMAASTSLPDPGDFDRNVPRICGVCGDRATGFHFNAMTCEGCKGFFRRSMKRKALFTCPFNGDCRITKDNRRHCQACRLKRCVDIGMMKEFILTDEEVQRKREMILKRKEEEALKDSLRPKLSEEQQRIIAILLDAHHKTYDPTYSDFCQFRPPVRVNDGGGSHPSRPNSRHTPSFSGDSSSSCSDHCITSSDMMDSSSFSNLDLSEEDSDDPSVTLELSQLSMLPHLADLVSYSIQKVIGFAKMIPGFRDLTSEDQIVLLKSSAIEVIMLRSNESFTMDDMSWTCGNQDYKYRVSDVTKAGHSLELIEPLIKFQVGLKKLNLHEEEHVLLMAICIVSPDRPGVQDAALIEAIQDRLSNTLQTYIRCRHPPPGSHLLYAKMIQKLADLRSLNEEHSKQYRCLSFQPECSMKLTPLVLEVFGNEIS
Retinoic acid receptor RXR-alpha (Homo sapiens), sequence (P19793 whole entry, looked up): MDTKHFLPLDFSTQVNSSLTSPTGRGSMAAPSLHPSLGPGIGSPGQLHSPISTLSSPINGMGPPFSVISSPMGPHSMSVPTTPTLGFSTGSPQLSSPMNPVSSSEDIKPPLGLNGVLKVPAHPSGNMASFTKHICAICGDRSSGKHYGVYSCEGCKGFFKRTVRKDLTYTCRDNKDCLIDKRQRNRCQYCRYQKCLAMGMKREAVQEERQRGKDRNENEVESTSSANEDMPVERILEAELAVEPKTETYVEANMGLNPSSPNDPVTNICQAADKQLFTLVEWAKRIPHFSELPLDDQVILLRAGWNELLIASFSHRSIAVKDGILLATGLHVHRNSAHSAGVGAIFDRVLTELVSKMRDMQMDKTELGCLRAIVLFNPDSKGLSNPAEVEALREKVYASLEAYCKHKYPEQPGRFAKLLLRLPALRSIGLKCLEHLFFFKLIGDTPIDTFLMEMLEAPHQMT
Bile acid receptor (Homo sapiens), sequence (Q96RI1 whole entry, looked up): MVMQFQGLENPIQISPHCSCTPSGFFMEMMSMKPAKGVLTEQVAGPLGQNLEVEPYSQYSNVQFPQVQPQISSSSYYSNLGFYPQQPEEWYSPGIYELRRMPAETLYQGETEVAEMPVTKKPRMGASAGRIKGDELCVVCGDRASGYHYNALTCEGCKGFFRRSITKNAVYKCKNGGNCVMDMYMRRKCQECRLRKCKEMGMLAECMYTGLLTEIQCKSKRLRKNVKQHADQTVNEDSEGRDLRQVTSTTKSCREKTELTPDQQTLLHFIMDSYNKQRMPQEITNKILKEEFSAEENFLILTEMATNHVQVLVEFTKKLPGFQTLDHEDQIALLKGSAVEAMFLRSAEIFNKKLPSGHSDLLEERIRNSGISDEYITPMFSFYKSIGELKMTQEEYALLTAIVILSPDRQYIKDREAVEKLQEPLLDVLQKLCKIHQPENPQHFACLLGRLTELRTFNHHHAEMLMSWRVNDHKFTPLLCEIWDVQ
Glucocorticoid receptor (Homo sapiens), sequence (P04150 whole entry, looked up): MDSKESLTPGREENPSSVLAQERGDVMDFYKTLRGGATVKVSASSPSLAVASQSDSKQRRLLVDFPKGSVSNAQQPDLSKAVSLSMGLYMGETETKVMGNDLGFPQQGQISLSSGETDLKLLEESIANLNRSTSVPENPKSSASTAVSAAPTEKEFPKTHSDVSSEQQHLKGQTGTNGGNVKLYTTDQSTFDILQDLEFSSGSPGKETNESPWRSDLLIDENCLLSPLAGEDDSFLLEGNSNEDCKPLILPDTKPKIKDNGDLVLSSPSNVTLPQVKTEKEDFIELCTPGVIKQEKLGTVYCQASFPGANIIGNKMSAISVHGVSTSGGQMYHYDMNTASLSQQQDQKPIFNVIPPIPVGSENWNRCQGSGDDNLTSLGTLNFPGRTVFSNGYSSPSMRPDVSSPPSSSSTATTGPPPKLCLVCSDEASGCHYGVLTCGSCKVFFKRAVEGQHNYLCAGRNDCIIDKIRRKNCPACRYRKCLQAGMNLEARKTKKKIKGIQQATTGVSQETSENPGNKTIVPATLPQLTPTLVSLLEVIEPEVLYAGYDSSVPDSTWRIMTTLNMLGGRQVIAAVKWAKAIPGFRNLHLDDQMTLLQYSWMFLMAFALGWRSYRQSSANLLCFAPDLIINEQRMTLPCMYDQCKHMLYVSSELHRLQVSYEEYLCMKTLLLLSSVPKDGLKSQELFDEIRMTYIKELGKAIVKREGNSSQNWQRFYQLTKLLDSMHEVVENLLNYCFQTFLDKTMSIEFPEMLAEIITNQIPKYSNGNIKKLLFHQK
Androgen receptor (Homo sapiens), sequence (P10275 whole entry, looked up): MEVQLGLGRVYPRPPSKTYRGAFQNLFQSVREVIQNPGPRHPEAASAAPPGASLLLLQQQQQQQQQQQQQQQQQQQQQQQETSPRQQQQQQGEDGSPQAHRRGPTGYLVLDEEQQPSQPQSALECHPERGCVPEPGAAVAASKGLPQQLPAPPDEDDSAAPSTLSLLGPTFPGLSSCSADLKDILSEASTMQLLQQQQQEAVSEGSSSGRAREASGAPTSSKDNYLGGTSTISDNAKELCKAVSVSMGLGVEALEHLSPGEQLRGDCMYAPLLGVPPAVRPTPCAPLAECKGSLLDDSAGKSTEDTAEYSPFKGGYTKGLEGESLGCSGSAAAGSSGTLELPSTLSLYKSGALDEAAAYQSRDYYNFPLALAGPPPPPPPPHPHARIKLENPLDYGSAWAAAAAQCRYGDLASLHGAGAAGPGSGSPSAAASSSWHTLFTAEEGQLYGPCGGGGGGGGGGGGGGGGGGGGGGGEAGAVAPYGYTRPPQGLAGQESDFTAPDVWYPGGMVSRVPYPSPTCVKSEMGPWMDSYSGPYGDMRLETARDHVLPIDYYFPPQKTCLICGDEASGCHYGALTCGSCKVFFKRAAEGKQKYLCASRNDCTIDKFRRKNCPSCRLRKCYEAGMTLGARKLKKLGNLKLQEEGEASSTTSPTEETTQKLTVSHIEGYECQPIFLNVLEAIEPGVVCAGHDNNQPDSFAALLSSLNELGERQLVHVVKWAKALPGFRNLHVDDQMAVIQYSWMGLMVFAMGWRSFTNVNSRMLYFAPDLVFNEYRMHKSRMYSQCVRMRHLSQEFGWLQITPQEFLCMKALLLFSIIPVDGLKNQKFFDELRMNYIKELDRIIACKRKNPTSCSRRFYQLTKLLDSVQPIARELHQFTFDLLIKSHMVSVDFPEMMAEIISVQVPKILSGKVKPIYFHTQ
Peroxisome proliferator-activated receptor gamma (Homo sapiens), sequence (P37231 whole entry, looked up): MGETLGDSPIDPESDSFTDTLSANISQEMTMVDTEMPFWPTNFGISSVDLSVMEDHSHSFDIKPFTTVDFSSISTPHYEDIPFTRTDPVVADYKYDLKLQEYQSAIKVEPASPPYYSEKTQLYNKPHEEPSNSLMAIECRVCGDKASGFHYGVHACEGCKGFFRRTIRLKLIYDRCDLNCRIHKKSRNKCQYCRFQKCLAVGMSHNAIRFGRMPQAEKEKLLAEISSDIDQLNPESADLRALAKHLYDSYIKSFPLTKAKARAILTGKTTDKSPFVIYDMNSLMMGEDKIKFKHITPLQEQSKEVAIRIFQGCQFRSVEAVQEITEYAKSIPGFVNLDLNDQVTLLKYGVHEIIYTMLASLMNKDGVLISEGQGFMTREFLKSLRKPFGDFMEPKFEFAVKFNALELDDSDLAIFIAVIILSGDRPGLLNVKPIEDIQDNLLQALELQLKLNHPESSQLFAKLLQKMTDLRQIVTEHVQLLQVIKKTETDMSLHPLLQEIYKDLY

As to `CCCC/C=C/CCCCO`, the Potency result in [1], in [2] and in [4] was “inactive” each time. In addition, in assay [3], the call was inactive.

Consider `NCCCCCCCCCCC(=O)O`, for which the activation in assay [5] is 0.655%; in [10] it was -0.282%. In addition, the result in [6] and in [3] was inactive. Further, the Potency result in assay [7], in [1], in assay [2], in assay [8], in assay [9] and in [4] was “inactive” throughout.

`Cc1ccc(C(C)(C)C)c(O)c1`: the Potency result in assay [7], in [2], in assay [8] and in [4] was “inactive” throughout. Further, in [10], the activation is 0.363%.

For the molecule `CCCOC(=O)c1ccc(C(=O)OCCC)nc1`, the activation in [5] was -11.4%; in assay [10], 1.57%. Also, the molecule was called inactive in [6] and in [3]. The Potency entry in [7] and in assay [2] was “inactive” in each case.

Regarding `Cn1sccc1=O`, the Potency result in [7], in assay [1] and in [8] was “inactive” in each case.

Consider `CCCCCCCCCCCC(=O)N(C)CC(=O)O`, for which the Potency entry in assay [9] is “inactive”.

For `CC(C)(C)c1n[nH]c(=O)n(N)c1=O`, the results for the activation in assay [5] and in [10] were 8.74% and 0.103%, respectively. Besides, the result in assay [6] and in [3] was inactive. Besides, the Potency result in assay [7], in assay [1], in [2] and in assay [4] was “inactive” each time.

With `CC(C)CCCCCOC(=O)CS`, the Potency result in assay [1], in assay [2], in assay [9] and in [4] was “inactive” in each case. For the same molecule, the activation in [10] was 3.32%.

Take `CSC(=O)c1cccc2nnsc12`: the activation in [5] is -3.36%. Also, the result in [6] and in assay [3] was inactive. In addition, the Potency result in assay [2], in assay [8] and in [9] was “inactive” each time.

Take `CCOC(=O)CCCCCCCCC(=O)OCC`: the Potency entry in assay [2], in assay [8], in [9] and in assay [4] was “inactive” each time.

Regarding `COc1ccc(OC)c(OC)c1`, the Potency entry in assay [7], in assay [8], in [9] and in [4] was “inactive” throughout.

Take `Oc1ccc2ccccc2c1N=Nc1ccccc1`: the Potency result in [7] was “inactive”. For the same molecule, the Potency in [4] is 3.06 µM (active). The activation in assay [10] was 0.732%.

In the case of `c1cc(-c2ccncc2)ccn1`, the Potency result in assay [1], in assay [2], in [8] and in [9] was “inactive” in each case. Besides, in [3], the molecule was called inactive. In assay [10], the activation is -1.45%.

`O=C(O)c1ccc(C(=O)O)c(C(=O)O)c1`: the activation is -3.3% in assay [5] and -0.152% in assay [10]. For the same molecule, in [6], the result was inactive. In addition, the Potency entry in assay [2] and in assay [9] was “inactive” in each case.

As to `CCCCCCCCCCCCCCN`, the activation in assay [5] is 2.33%; in assay [10], -1.74%. The molecule was called inactive in assay [6] and in [3]. Moreover, the Potency entry in [7], in [1], in assay [2], in assay [8], in assay [9] and in assay [4] was “inactive” in each case.

Regarding `CSc1ccc(Cl)cc1`, in assay [5], the activation was -7.93%. For the same molecule, the outcome in assay [6] and in assay [3] was inactive. Besides, the Potency result in assay [7], in assay [1], in assay [2], in assay [9] and in [4] was “inactive” each time.

For the molecule `NN(c1ccccc1)c1ccccc1`, the activation was 8.8% in assay [5] and -2.86% in assay [10]. For the same molecule, the outcome in assay [6] and in [3] was inactive. The Potency entry in [7], in assay [2] and in assay [9] was “inactive” each time.

For `Cl[Si](Cl)(Cl)c1ccccc1`, the activation is 7.73% in [5] and -0.0547% in assay [10]. Moreover, the result in assay [6] and in [3] was inactive. In addition, the Potency entry in [7], in [2], in assay [8] and in assay [4] was “inactive” throughout.

As for `CCCCCCCC/C=C\CCCCCCCCCCCCC`, the figures for the activation in [5] and in assay [10] were 5.8% and -1.6%, respectively. Moreover, the result in assay [6] was inactive. For the same molecule, the Potency result in [7], in assay [1], in assay [2], in [9] and in assay [4] was “inactive” each time.

In the case of `CC1(C)[C@@H]([C@@H](Br)C(Br)(Br)Br)[C@H]1C(=O)O[C@H](C#N)c1cccc(Oc2ccccc2)c1`, the activation in assay [5] is -17.3%. The call in assay [3] was inactive. In [4], the Potency was 21.7 µM (active).

Consider `C[Si](Cl)(Cl)[Si](C)(Cl)Cl`, for which the figures for the activation in assay [5] and in [10] were 0.564% and -1.71%, respectively. The outcome in assay [6] and in assay [3] was inactive. Besides, the Potency entry in assay [7], in [1], in assay [2], in [8], in [9] and in assay [4] was “inactive” throughout.

For `O=C(O)C(Oc1ccc(Cl)cc1)Oc1ccc(Cl)cc1`, the results for the activation in assay [5] and in assay [10] were -5.73% and 0.776%, respectively. Also, the molecule was classed as inactive in assay [6] and in [3]. For the same molecule, the Potency result in assay [7], in assay [1], in assay [9] and in [4] was “inactive” each time.
